Assay outcomes as filed in PubChem.
Most compounds without a hit are left out; they make up all but 1.2% or so of the library.
PrP UTR inh: inhibition of PrP 5' UTR reporter expression. cell-based PrP 5' UTR mRNA reporter, plate reader. inhibition, % (test concentration not listed). 340,000 compounds, 0.35% hits; in the data active = inhibition above about 52%
PrPC TRFRET: inhibitors of human cell surface prion protein PrPC | P04156 | TR-FRET read-out | inhibition, % at 13.8 µM | 370,000 compounds, 0.43% hits; in the data active = inhibition above about 24%
Mtb UGM inh: blocks M. tuberculosis UGM enzyme | purified UGM, fluorescence polarization probe displacement | inhibition, % at 10 µM | 320,000 compounds, 0.06% hits | AID 504406; in the data active = inhibition above about 10%, passing the limit was not always enough; inconclusive = no clear call, values can overlap the other calls
SSB-PriA inh: K. pneumoniae PriA-SSBct interaction inhibition. 430,000 compounds, 0.6% hits. AlphaScreen SSBct-PriA binding, biotinylated peptide. inhibition, % at 33 µM; in the data active = inhibition mostly above about 37%, no sharp cut-off; inactive = mostly below about 20%
FadD28 binding: M. tuberculosis FadD28 bisubstrate binding inhibition | FadD28 bisubstrate probe binding, fluorescence polarization | inhibition, % at 12.5 µM | 360,000 compounds, 0.22% hits; in the data active = inhibition above about 8.5%, passing the limit was not always enough; inconclusive = no clear call, values can overlap the other calls
Rv3671c inh: inhibits the M. tuberculosis serine protease Rv3671c | 320,000 compounds, 0.048% hits | inhibition, % at 5.96 µM | P9WHR9 | AID 2606; in the data active = inhibition above about 38%;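 note: extracellular domain of Rv3671c used as enzyme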
Target sequence (P9WHR9 whole entry, looked up, the tested form may be a part): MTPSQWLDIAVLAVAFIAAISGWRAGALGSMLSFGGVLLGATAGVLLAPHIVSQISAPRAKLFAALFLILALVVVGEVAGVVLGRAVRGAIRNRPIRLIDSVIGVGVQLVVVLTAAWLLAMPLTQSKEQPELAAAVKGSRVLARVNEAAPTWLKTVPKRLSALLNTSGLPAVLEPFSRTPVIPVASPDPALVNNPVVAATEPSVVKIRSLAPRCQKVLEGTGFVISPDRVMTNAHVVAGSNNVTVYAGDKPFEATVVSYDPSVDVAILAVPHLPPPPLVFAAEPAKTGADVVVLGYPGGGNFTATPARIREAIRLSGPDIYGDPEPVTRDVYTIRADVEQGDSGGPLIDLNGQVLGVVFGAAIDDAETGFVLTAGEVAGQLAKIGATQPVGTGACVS
A number is an active result; n = inactive; u = inconclusive; x = no result given.

SMILES	PrP UTR inh	PrPC TRFRET	Mtb UGM inh	SSB-PriA inh	FadD28 binding	Rv3671c inh
Cc1ccc(S(=O)(=O)c2c(NS(=O)(=O)c3ccccc3)n(CCc3ccccc3)c3nc4ccccc4nc23)cc1	x	x	x	67	x	x
COc1ccccc1C1/C(=C(/O)c2ccccc2)C(=O)C(=O)N1CC(C)O (centres undefined)	n	n	n	x	10	n
COc1cc(OC)cc(C(=O)N(CCCn2ccnc2)c2nc3cc(C)cc(C)c3s2)c1	x	x	x	40	x	x
O=C(NN1C(=O)/C(=C/c2ccc(O)cc2)SC1=S)c1ccccc1O	n	n	n	n	18.9	n
O=C(COc1coc(CN2CCN(c3ccc(F)cc3)CC2)cc1=O)Nc1ccccc1	n	n	n	n	n	n
COc1ccc(OC)c(-c2cc(C(=O)NCC3CCN(Cc4ccccc4SC)CC3)n(C)n2)c1	x	x	x	n	x	x
O=C(NC(=S)Nc1ccccc1N1CCCC1)c1ccc([N+](=O)[O-])cc1	n	n	n	70	n	n
O=[N+]([O-])c1ccc(Sc2cccc3cccnc23)cc1	n	n	n	n	n	n
CCOc1ccc(NC(=O)C(=O)NCc2ccncc2)cc1	n	n	n	n	n	n
N#Cc1nccnc1OC1CCC(NC(=O)Cn2c(=O)oc3ccccc32)CC1 (centres undefined)	x	x	x	n	x	x
Cc1ccc(C(=O)Nc2nc(-c3ccccn3)cs2)cc1-n1cccc1	x	x	x	103	x	x
COc1cccc(NC(=O)c2nc(SC)ncc2Cl)c1	n	n	n	n	n	n
COc1ccc(C)cc1NC(=O)C(=O)NCC(c1ccc2c(c1)CCN2C)N(C)C (centres undefined)	x	x	x	53	x	x
CN1CCN(c2ccc(NC(=O)c3ccc([N+](=O)[O-])o3)cc2Cl)CC1	n	n	n	n	n	n
Cc1ccc(CNC(=O)c2ccc(N3CCc4ccccc43)c([N+](=O)[O-])c2)cc1	n	n	n	66.2	n	n
O=C(O)c1ccc(N/N=C/c2cn(Cc3ccccc3F)c3ccccc23)cc1	n	n	n	n	12.6	n
Cc1cccc(-n2cc(CN(C)Cc3nccn3C)c(-c3cccc(F)c3)n2)c1	n	n	n	39	n	n
CC(=NNC(=S)N1CCC1)c1ccccn1	n	n	x	72	n	x
Cc1nn(-c2ccccc2)c(N)c1N=Nc1ccc(Cl)cc1	n	n	n	n	n	n
CC1=NN(c2cccc(C(=O)O)c2)C(=O)/C1=C\C=C\c1ccco1	n	n	n	n	11	n
Cc1oc(-c2ccc(Cl)cc2[N+](=O)[O-])cc1C(=O)Nc1cccc(F)c1	x	x	x	35	x	x
COc1ccc(NC(=O)c2ccc(-c3ccc(C)o3)cc2)cc1	x	x	x	n	x	x
Cn1c(=O)cc2c3c(c(Br)ccc31)C(=O)c1ccccc1-2	x	x	x	n	x	x
Cc1cc(O)ccc1C1(c2ccc(O)cc2C)OC(=O)c2ccccc21	n	n	n	n	n	n
Cc1ccc(NC(=O)C(=O)NC[C@H](C)O)cc1Cl	x	x	x	n	x	x
SMILES	PrP UTR inh	PrPC TRFRET	Mtb UGM inh	SSB-PriA inh	FadD28 binding	Rv3671c inh
Nc1cc(O)c2ncccc2c1	x	x	x	140	x	x
Brc1cc(-c2ccccn2)nc(-c2ccccn2)c1	x	x	x	58	x	x
Cc1ccc(NC(=O)CN2C(=O)S/C(=C\c3cc(C)n(-c4ccc(C(=O)O)cc4)c3C)C2=O)cc1	n	n	n	n	59.9	n
O=[N+]([O-])c1nn(-c2ccccc2)n(O)c1=NC1CCN(Cc2ccccc2)CC1	n	n	n	n	n	n
Cc1ccc(-n2c(Cc3cccn3C)nnc2SCC(=O)Nc2ccc3c(c2)OCO3)cc1	n	n	n	39	n	n
COC(=O)c1ccccc1C(=O)N1CCCCC1c1cc(C(N)=O)n[nH]1 (centres undefined)	x	x	x	n	x	x
O=C(NCCCCN1CCOC(c2ccccc2)C1)C(=O)Nc1ccc2c(c1)OCO2 (centres undefined)	x	x	x	n	x	x
CCCN(CCC)c1ccc(C(=S)N2CCNCC2)cc1	x	x	x	36	x	x
O=C(NN1C(=O)/C(=C/c2ccc(O)c([N+](=O)[O-])c2)SC1=S)c1ccccc1Cl	n	n	n	n	20.7	n
O=C(COc1ccc(Cl)cc1)Nc1ccc(-c2nc3ccccc3[nH]2)cc1	x	x	x	n	x	x
CC1Oc2ccccc2N(CC(=O)Nc2ccc(F)cc2)C1=O (centres undefined)	n	n	n	n	n	n
c1ccc(-c2nc(NCC3CCCO3)c3ccccc3n2)nc1 (centres undefined)	n	n	n	88.9	n	n
CNc1sc(C(=O)c2cccs2)c(N)c1-c1nc2ccccc2s1	n	n	n	52.5	n	n
CC(=O)OC[C@H]1O[C@@H](Sc2cccc3cccnc23)[C@H](OC(C)=O)[C@@H](OC(C)=O)[C@@H]1OC(C)=O	n	n	n	n	n	n
Cn1nc(C(=O)Nc2nc(-c3ccccn3)cs2)c2ccccc2c1=O	n	n	x	43	n	x
Oc1cc(Nc2cccnc2)cc2cccnc12	n	n	n	89	n	n
CC1=NN(c2ccc(C(F)(F)F)cn2)C(=O)C1	n	n	n	45	n	n
O=C(COc1coc(CN2CCN(c3ccccc3)CC2)cc1=O)Nc1ccc(F)cc1	n	n	n	46	n	n
COC(=O)C1CCN(C(=O)Cc2cc(-c3ccccc3F)on2)CC1	x	x	x	n	x	x
O=C(CSc1nnc(Cc2cccs2)n1-c1ccccc1)Nc1ccc2c(c1)OCCO2	n	n	n	n	n	n
CCOC(=O)CNC(=O)CSc1nnc(Cc2cc(=O)[nH]c(=O)[nH]2)n1-c1cc(C)ccc1C	x	x	x	n	x	x
NC1=NC(=Nc2cccc(S(N)(=O)=O)c2)c2ccccc21	n	n	n	n	n	n
Cc1ccc(N2C(=O)C3CCC(C)(C2=O)C3(C)C)cc1 (centres undefined)	n	n	n	n	n	n
O=C1CCc2cc(S(=O)(=O)NCC3CCN(S(=O)(=O)C4CC4)CC3)cc3c2N1CC3	x	x	x	39	x	x
Cc1cc2cc(CNC(=S)NC(C)(C)C)ccc2[nH]1	x	x	x	n	x	x
SMILES	PrP UTR inh	PrPC TRFRET	Mtb UGM inh	SSB-PriA inh	FadD28 binding	Rv3671c inh
COc1ccccc1-n1ncc2c(C)nnc(SCC(=O)N3CCCCC3)c21	x	x	x	n	x	x
CCc1ccc(Nc2n[n+](-c3ccccc3)c(-c3ccc(SC)cc3)s2)cc1	n	n	n	66	n	n
Clc1cc(-c2ccccn2)nc(-c2ccccn2)c1	x	x	x	64	x	x
O=C(Nc1nnc(Cc2cccs2)o1)c1ccc2ncsc2c1	x	x	x	71	x	x
COc1ccc(Cl)cc1S(=O)(=O)Nc1ccncc1	n	n	n	n	n	n
COc1cccc(C(=O)NCCCn2nc(-c3cccnc3)ccc2=O)c1OC	x	x	x	n	x	x
CC(C)=NNc1ncnc2nc[nH]c12	n	n	x	50	n	x
O=C(Nc1nc2ccccc2s1)c1cc(OCc2ccccc2)no1	x	x	x	n	x	x
COc1ccc(C)cc1Nc1n[n+](-c2ccccc2)c(-c2ccc(SC)cc2)s1	n	n	n	n	n	n
O=C(NCC#CCOc1cccc(C(F)(F)F)c1)c1cccs1	x	x	x	n	x	x
COCCCNC(=O)Cn1cc(/C=C2\C(=O)NC(=O)N(c3ccccc3F)C2=O)c2ccccc21	x	x	23	n	n	n
CCN(CC)c1cccc(OCC#CCNS(=O)(=O)c2ccc3c(c2)CCO3)c1	x	x	x	n	x	x
CC1C(=O)NCCN1C(=O)C1CCCN(S(=O)(=O)c2ccc(Cl)cc2)C1 (centres undefined)	x	x	x	n	x	x
CC1C(=O)NCCN1C(=O)c1ccc2ccccc2c1 (centres undefined)	x	x	x	n	x	x
